Compound activity deposited in PubChem BioAssay by National Center for Advancing Translational Sciences (NCATS).
LASV entry inh = Lassa virus entry inhibition. Lassa virus pseudotyped entry inhibition, cell-based qHTS. Potency, µM (series often up to 49.2 µM), for the others: top-dose activity change, negative = inhibition, actives largely listed as inhibitors. actives 4.1% (n = 18,000). AID 720533
MARV entry inh = Marburg virus entry inhibition; Marburg virus pseudotype entry/binding inhibition, cell-based; Potency, µM (titrated, usually from 49.2 µM), for the others: at the highest dose activity change, negative = inhibition, usual class: inhibitors; AID 720532; actives 6.5% (n = 18,000)
* = called active by the depositor; ! = a repeat was not active; [ ] = another dose, or the depositor's remark. Only some compounds are listed: those with a hit (about 8.6% of all), similar ones and a draw of the others. Calls come from the whole dose curve; tested in HEK293 cells. % is set by controls: 0 for no effect and ±100 for the full control effect; potency is the fitted concentration of half-maximal effect.

`c1ccc(C[C@@H](c2ccccc2)N2CCCCC2)cc1` gave LASV entry inh -7% and MARV entry inh inconclusive.
C=CC[C@@H]1C=C[C@@H](Oc2ccc(OC)cc2)[C@H](COC(=O)c2ccc(Br)cc2)O1 was read as LASV entry inh -31%[8.59 µM] and MARV entry inh -4%[8.59 µM].
Screening CC1(C)[C@@H](O)CC[C@]2(C)C3C(=O)C=C4C5C[C@@](C)(C(=O)O)CC[C@]5(C)CC[C@@]4(C)[C@]3(C)CC[C@@H]12 (some centres undefined) returned LASV entry inh 4% and MARV entry inh -10%.
CC(=O)Oc1cccc(O)c1 was read as LASV entry inh -3% and MARV entry inh -11%.
For COC(=O)C1=C(C(=O)OC)[C@@H]2N(C)c3ccccc3[C@@]23CCC(=O)N(CC(C)C)C3=N1 the results were LASV entry inh 1%[8.59 µM] and MARV entry inh 8%[8.59 µM].
Cc1ccc(-c2cc3c(NC(=O)C4CC4)ncnc3o2)cc1 was read as LASV entry inh 27% and MARV entry inh 44%.
CC1=CC[C@@H](COc2ccccc2)O[C@@]2(C1)C(=O)Nc1ccccc12 was read as LASV entry inh 32%[8.59 µM] and MARV entry inh 21%[8.59 µM].
COC(=O)c1c(OCc2cccnc2)cc(=O)n2c1CCN(Cc1cc3c(cc1Cl)OCO3)CC2 was read as LASV entry inh -20% and MARV entry inh -19%.
COc1cc2nc(N3CCN(C(=O)OCc4ccccc4)[C@H](C(=O)NC(C)(C)C)C3)nc(N)c2cc1OC was read as LASV entry inh 1% and MARV entry inh 11µM*.
Screening Oc1ccc2c3c1O[C@H]1c4c(c5ccccc5n4Cc4ccccc4)C[C@]4(O)[C@H](C2)N(CC2CC2)CC[C@@]314 returned LASV entry inh 16µM* and MARV entry inh 11µM*.
For O=S1(=O)N[C@@H](Cc2ccccc2)COc2c(Cl)cccc21 the results were LASV entry inh 8% and MARV entry inh 4%.
Cc1ccc(S(=O)(=O)N2CCC(=O)N([C@H](COCc3cccc(C(F)(F)F)c3)C(C)C)CC2)cc1 was read as LASV entry inh -3% and MARV entry inh inconclusive.
Screening COC(=O)C1=C(C(=O)OC)[C@@H]2Nc3ccccc3[C@@]23C[C@@H](C(=O)OC)N(C(=O)NC2CCCC2)C3=N1 returned LASV entry inh 1%[8.59 µM] and MARV entry inh -4%[8.59 µM].
For COC(=O)[C@@H]1[C@@H](c2cccc(C(F)(F)F)c2)NC(=O)N(Cc2ccccc2)[C@@H]1C the results were LASV entry inh -22%[8.59 µM] and MARV entry inh -19%[8.59 µM].
Screening O=C(c1ccccc1)[C@@H]1O[C@@H]1c1ccccc1 returned LASV entry inh -19%[8.59 µM] and MARV entry inh 41%[8.59 µM].
Screening CC1CC2CCC(O2)C(C)C(=O)OC(C)CC2CCC(O2)C(C)C(=O)OC(C)CC2CCC(O2)C(C)C(=O)OC(C)CC2CCC(O2)C(C)C(=O)O1 (centres undefined) returned LASV entry inh 1µM* and MARV entry inh 5µM*.
`C[C@@H]1CC[C@H]2C(=O)N3[C@@H](CC[C@@H](C)[C@@H]3c3ccc(-c4ccco4)cc3)C(=O)N2[C@@H]1c1ccc(-c2ccco2)cc1` gave LASV entry inh -1%[8.59 µM] and MARV entry inh -2%[8.59 µM].
COCCNc1nc(-c2ccccc2C)nc2ccccc12 was read as LASV entry inh -2% and MARV entry inh -1%.
For COC(=O)C1(O)CC2OC1(C)n1c3ccccc3c3c4c(c5c6ccccc6n2c5c31)C(=O)NC4 (centres undefined) the results were LASV entry inh inconclusive and MARV entry inh 4µM*.
CCC1CN2CCC1CC2C(O)c1ccnc2ccc(OC)cc12 (centres undefined) was read as LASV entry inh inconclusive and MARV entry inh 20µM*.
Screening CCCCCC(=O)N1C[C@@H](n2cc(C3CC3)nn2)[C@H](O)C[C@H]1c1ccccc1 returned LASV entry inh 17% and MARV entry inh -7%.
`O=C(O)c1cc(O)c(O)c(O)c1` gave LASV entry inh 11µM* and MARV entry inh 3.2µM*.
For CS(=O)(=O)Nc1cccc(-c2nc(N3CCNCC3)c3ccccc3n2)c1 the results were LASV entry inh 15% and MARV entry inh inconclusive.
Screening COC1C(O)C(C)O[C@H](OC2CC[C@@]3(C=O)C4CC[C@]5(C)C(C6=CC(=O)OC6)CC[C@@]5(O)C4CC[C@@H]3C2)C1O (some centres undefined) returned LASV entry inh 0.1µM* and MARV entry inh inconclusive.
Screening COc1cccc2c1[C@@H]1CN(CCCCn3c(=O)[nH]c4c(sc5ncc(-c6ccccc6)nc54)c3=O)C[C@@H]1CO2 returned LASV entry inh -4% and MARV entry inh 10µM*.
For CC1O[C@@H](O[C@@H]2C(O)C[C@H](O[C@@H]3C(O)C[C@@H](OC4CC[C@@]5(C)C6CC[C@]7(C)C(C8=CC(=O)OC8)CC[C@@]7(O)C6CC[C@@H]5C4)OC3C)OC2C)CC(O)[C@H]1O (some centres undefined) the results were LASV entry inh 0.28µM* and MARV entry inh 0.22µM*.
N#Cc1ccc2c(c1)C[C@]1(c3ccsc3)OC3=C(C(=O)OC4(CCCCC4)C3)[C@H]2O1 was read as LASV entry inh -4%[8.59 µM] and MARV entry inh inconclusive.
